Source: PubChem BioAssay AID1159580 (chemical genetic matrix, 2015)
Out of some 5,500 compounds screened, about 2,000 (36%) were called active. Roughly 18% stayed inconclusive and do not appear here. Cut-off read from the data, not from the text of the source: active = normalized growth mostly below about 0.91 (no sharp cut-off); inconclusive = no clear call, values can overlap the other calls; inactive = mostly above about 0.92. Some of the results follow.

Assay: chemical genetic growth profiling, strain panel (AID 1159580);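 note: tested at 20 µM; growth read once vehicle control cultures reached saturation at 30 °C; 1 = growth at the plate median or of vehicle wells; lower values mean less growth of the strain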
Settings: growth OD

Measured: normalized growth

CCOc1nc2cccc(C(=O)OC(C)OC(=O)OC3CCCCC3)c2n1Cc1ccc(-c2ccccc2-c2nn[nH]n2)cc1 (configuration not stated)
active: S. cerevisiae deletion strains, locus YLR262C, strain YPT6 (second series), stronger effect = lower value 0.826
inactive: S. cerevisiae deletion strains, locus YJR075W, strain HOC1, stronger effect = lower value 0.989 | S. cerevisiae deletion strains, locus YKL009W, strain mrt4, stronger effect = lower value 1.1 | S. cerevisiae deletion strains, locus YKL068W, stronger effect = lower value 0.997 | S. cerevisiae deletion strains, locus YKL085W, strain MDH1 (second series), stronger effect = lower value 0.994 | S. cerevisiae deletion strains, locus YKL085W, strain MDH1, stronger effect = lower value 0.994 | S. cerevisiae deletion strains, locus YKL160W, strain elf1, stronger effect = lower value 1.02 | S. cerevisiae deletion strains, locus YKL190W, strain CNB1, stronger effect = lower value 0.999 | S. cerevisiae deletion strains, locus YKR001C, strain vps1, stronger effect = lower value 0.963 | S. cerevisiae deletion strains, locus YKR026C, strain gcn3, stronger effect = lower value 1.03 | S. cerevisiae deletion strains, locus YKR091W, strain srl3, stronger effect = lower value 1.02 | S. cerevisiae deletion strains, locus YLL001W, strain dnm1, stronger effect = lower value 1.03 | S. cerevisiae deletion strains, locus YLL026W, stronger effect = lower value 1.01 | S. cerevisiae deletion strains, locus YLL041C, strain sdh2, stronger effect = lower value 1.01 | S. cerevisiae deletion strains, locus YLR027C, strain aat2, stronger effect = lower value 1.02 | S. cerevisiae deletion strains, locus YLR039C, strain RIC1, stronger effect = lower value 0.815 | S. cerevisiae deletion strains, locus YLR058C, strain SHM2, stronger effect = lower value 1.01 | S. cerevisiae deletion strains, locus YLR102C, strain apc9, stronger effect = lower value 0.998 | S. cerevisiae deletion strains, locus YLR113W, strain HOG1, stronger effect = lower value 1.03 | S. cerevisiae deletion strains, locus YLR221C, strain rsa3, stronger effect = lower value 1.01 | S. cerevisiae deletion strains, locus YLR258W, strain gsy2, stronger effect = lower value 1.02 | S. cerevisiae deletion strains, locus YLR262C, strain YPT6, stronger effect = lower value 0.797 | S. cerevisiae deletion strains, locus YLR268W, strain sec22, stronger effect = lower value 0.981 | S. cerevisiae deletion strains, locus YLR320W, strain mms22, stronger effect = lower value 0.999 | S. cerevisiae deletion strains, locus YLR330W, strain CHS5, stronger effect = lower value 1 | S. cerevisiae deletion strains, locus YLR342W, strain FKS1 (second series), stronger effect = lower value 0.862 | S. cerevisiae deletion strains, locus YLR342W, strain FKS1, stronger effect = lower value 1.02 | S. cerevisiae deletion strains, locus YLR357W, strain rsc2, stronger effect = lower value 1.07 | S. cerevisiae deletion strains, locus YLR370C, strain arc18, stronger effect = lower value 1.02 | S. cerevisiae deletion strains, locus YLR371W, strain rom2, stronger effect = lower value 0.997 | S. cerevisiae deletion strains, locus YLR384C, strain iki3, stronger effect = lower value 1.01 | S. cerevisiae deletion strains, locus YLR418C, strain cdc73, stronger effect = lower value 0.959 | S. cerevisiae deletion strains, locus YML016C, strain PPZ1, stronger effect = lower value 1.01 | S. cerevisiae deletion strains, locus YML032C, strain rad52, stronger effect = lower value 1 | S. cerevisiae deletion strains, locus YML120C, strain ndi1, stronger effect = lower value 1.04 | S. cerevisiae deletion strains, locus YML124C, strain tub3, stronger effect = lower value 1 | S. cerevisiae deletion strains, locus YMR058W, strain fet3, stronger effect = lower value 1.02 | S. cerevisiae deletion strains, locus YMR078C, strain ctf18, stronger effect = lower value 1.01 | S. cerevisiae deletion strains, locus YMR125W, strain sto1, stronger effect = lower value 1.06 | S. cerevisiae deletion strains, locus YMR129W, stronger effect = lower value 1.03 | S. cerevisiae deletion strains, locus YMR205C, strain PFK2, stronger effect = lower value 0.99 | S. cerevisiae deletion strains, locus YMR223W, strain ubp8, stronger effect = lower value 0.984 | S. cerevisiae deletion strains, locus YMR231W, strain pep5, stronger effect = lower value 1.02 | S. cerevisiae deletion strains, locus YMR263W, strain SAP30, stronger effect = lower value 1 | S. cerevisiae deletion strains, locus YMR307W, strain GAS1, stronger effect = lower value 0.734 | S. cerevisiae deletion strains, locus YNL067W, strain RPL9B, stronger effect = lower value 0.992 | S. cerevisiae deletion strains, locus YNL071W, strain lat1, stronger effect = lower value 1.02 | S. cerevisiae deletion strains, locus YNL128W, strain TEP1, stronger effect = lower value 0.995 | S. cerevisiae deletion strains, locus YNL153C, strain GIM3, stronger effect = lower value 1 | S. cerevisiae deletion strains, locus YNL183C, strain NPR1, stronger effect = lower value 0.968 | S. cerevisiae deletion strains, locus YNL209W, strain ssb2, stronger effect = lower value 1 | S. cerevisiae deletion strains, locus YNL233W, strain BNI4, stronger effect = lower value 0.999 | S. cerevisiae deletion strains, locus YNL248C, strain rpa49, stronger effect = lower value 1.02 | S. cerevisiae deletion strains, locus YNL250W, strain rad50, stronger effect = lower value 0.991 | S. cerevisiae deletion strains, locus YNL271C, strain bni1, stronger effect = lower value 1 | S. cerevisiae deletion strains, locus YNL298W, strain CLA4, stronger effect = lower value 1 | S. cerevisiae deletion strains, locus YNL307C, strain MCK1, stronger effect = lower value 0.995 | S. cerevisiae deletion strains, locus YNL322C, strain KRE1 (second series), stronger effect = lower value 1.03 | S. cerevisiae deletion strains, locus YNL322C, strain KRE1, stronger effect = lower value 1 | S. cerevisiae deletion strains, locus YNR049C, strain mso1, stronger effect = lower value 1.04 | S. cerevisiae deletion strains, locus YNR052C, strain pop2, stronger effect = lower value 1 | S. cerevisiae deletion strains, locus YOL006C, strain TOP1, stronger effect = lower value 0.763 | S. cerevisiae deletion strains, locus YOL012C, strain htz1 0.976 | S. cerevisiae deletion strains, locus YOL147C, strain pex11, stronger effect = lower value 1 | S. cerevisiae deletion strains, locus YOR001W, strain rrp6, stronger effect = lower value 1.02 | S. cerevisiae deletion strains, locus YOR061W, strain CKA2, stronger effect = lower value 1 | S. cerevisiae deletion strains, locus YOR069W, strain VPS5, stronger effect = lower value 1 | S. cerevisiae deletion strains, locus YOR070C, strain gyp1, stronger effect = lower value 1 | S. cerevisiae deletion strains, locus YOR080W, strain dia2, stronger effect = lower value 1.02 | S. cerevisiae deletion strains, locus YOR083W, strain WHI5, stronger effect = lower value 1.01 | S. cerevisiae deletion strains, locus YOR106W, strain vam3, stronger effect = lower value 0.983 | S. cerevisiae deletion strains, locus YOR136W, strain idh2, stronger effect = lower value 0.984 | S. cerevisiae deletion strains, locus YOR144C, strain elg1, stronger effect = lower value 0.993 | S. cerevisiae deletion strains, locus YOR184W, strain ser1, stronger effect = lower value 0.952 | S. cerevisiae deletion strains, locus YOR231W, strain MKK1, stronger effect = lower value 0.998 | S. cerevisiae deletion strains, locus YOR265W, strain rbl2, stronger effect = lower value 1.02 | S. cerevisiae deletion strains, locus YOR270C, strain vph1, stronger effect = lower value 1.04 | S. cerevisiae deletion strains, locus YOR290C, strain snf2, stronger effect = lower value 1.02 | S. cerevisiae deletion strains, locus YOR316C, strain cot1, stronger effect = lower value 0.996 | S. cerevisiae deletion strains, locus YPL051W, strain arl3, stronger effect = lower value 0.999 | S. cerevisiae deletion strains, locus YPL055C, strain LGE1, stronger effect = lower value 0.988 | S. cerevisiae deletion strains, locus YPL078C, strain atp4, stronger effect = lower value 1.05 | S. cerevisiae deletion strains, locus YPL106C, strain sse1, stronger effect = lower value 0.993 | S. cerevisiae deletion strains, locus YPL240C, strain hsp82, stronger effect = lower value 1.01 | S. cerevisiae deletion strains, locus YPL241C, strain CIN2, stronger effect = lower value 1 | S. cerevisiae deletion strains, locus YPL256C, strain CLN2, stronger effect = lower value 0.961 | S. cerevisiae deletion strains, locus YPR119W, strain clb2, stronger effect = lower value 0.992 | S. cerevisiae deletion strains, locus YPR141C, strain kar3, stronger effect = lower value 0.998 | S. cerevisiae deletion strains, locus YPR163C, strain tif3, stronger effect = lower value 0.99 | S. cerevisiae deletion strains, locus YPR167C, strain met16, stronger effect = lower value 1 | S. cerevisiae deletion strains, strain wtn01, stronger effect = lower value 0.989 | S. cerevisiae strains, strain wild type, stronger effect = lower value 0.997
